Several values for one entry are separate records, joined by “and”; a condition that tells them apart may be missing. Equal entries are not always repeated. Inconclusive results are not listed. Entries that show only a call come without a potency. A structure can be active in one record and inactive in another. Activity calls are given as the source filed them. The call rests on the fitted dose curve; in most records, active means well fitted curve in the direction sought with a large enough effect in the repeat runs; inconclusive means weak or mixed curves; inactive means no such curve, though single readings can be large; an effect the other way counts as inactive or inconclusive. Residues, ends and D or L forms follow the SMILES beside them.
Columns and labels:
[1] = target: Cytochrome P450 1A2 (Homo sapiens) (UniProt P05177); test: Cytochrome P450 Family 1 Subfamily A Member 2 (CYP1A2) small molecule antagonists: luciferase reporter qHTS assay (AID 1671199); further: potency means the concentration at half of the fitted maximal effect
Chain of Cytochrome P450 1A2 (Homo sapiens) (P05177 whole entry, looked up): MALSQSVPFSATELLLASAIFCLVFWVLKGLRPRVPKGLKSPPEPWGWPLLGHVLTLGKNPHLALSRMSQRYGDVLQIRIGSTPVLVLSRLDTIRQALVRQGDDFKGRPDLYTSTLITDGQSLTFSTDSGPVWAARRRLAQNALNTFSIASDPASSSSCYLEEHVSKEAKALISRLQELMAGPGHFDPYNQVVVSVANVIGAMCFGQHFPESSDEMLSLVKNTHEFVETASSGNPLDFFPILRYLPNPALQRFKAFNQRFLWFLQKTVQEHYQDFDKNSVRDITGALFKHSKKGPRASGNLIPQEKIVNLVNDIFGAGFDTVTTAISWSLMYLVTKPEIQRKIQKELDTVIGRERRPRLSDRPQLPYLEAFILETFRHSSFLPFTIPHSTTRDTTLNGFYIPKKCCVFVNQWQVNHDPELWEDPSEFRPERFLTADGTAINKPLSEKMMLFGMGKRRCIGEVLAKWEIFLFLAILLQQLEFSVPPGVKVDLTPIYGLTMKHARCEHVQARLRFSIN
Method in brief: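 CYP1A2 turnover of a luminogenic substrate was quantified after 1 h with NADPH regeneration at room temperature. Furafylline served as positive control.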

[2] = target: Voltage-gated inwardly rectifying potassium channel KCNH2 (Homo sapiens) (UniProt Q12809); test: Human Ether-a-go-go-Related Gene (hERG) channel small molecule antagonists: fluorescence cell-based qHTS assay (AID 1671200);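 further: hERG-expressing U2OS cells given a thallium stimulus after FluxOR II dye loading; series mostly up to about 77 µM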
Chain of Voltage-gated inwardly rectifying potassium channel KCNH2 (Homo sapiens) (Q12809 whole entry, looked up): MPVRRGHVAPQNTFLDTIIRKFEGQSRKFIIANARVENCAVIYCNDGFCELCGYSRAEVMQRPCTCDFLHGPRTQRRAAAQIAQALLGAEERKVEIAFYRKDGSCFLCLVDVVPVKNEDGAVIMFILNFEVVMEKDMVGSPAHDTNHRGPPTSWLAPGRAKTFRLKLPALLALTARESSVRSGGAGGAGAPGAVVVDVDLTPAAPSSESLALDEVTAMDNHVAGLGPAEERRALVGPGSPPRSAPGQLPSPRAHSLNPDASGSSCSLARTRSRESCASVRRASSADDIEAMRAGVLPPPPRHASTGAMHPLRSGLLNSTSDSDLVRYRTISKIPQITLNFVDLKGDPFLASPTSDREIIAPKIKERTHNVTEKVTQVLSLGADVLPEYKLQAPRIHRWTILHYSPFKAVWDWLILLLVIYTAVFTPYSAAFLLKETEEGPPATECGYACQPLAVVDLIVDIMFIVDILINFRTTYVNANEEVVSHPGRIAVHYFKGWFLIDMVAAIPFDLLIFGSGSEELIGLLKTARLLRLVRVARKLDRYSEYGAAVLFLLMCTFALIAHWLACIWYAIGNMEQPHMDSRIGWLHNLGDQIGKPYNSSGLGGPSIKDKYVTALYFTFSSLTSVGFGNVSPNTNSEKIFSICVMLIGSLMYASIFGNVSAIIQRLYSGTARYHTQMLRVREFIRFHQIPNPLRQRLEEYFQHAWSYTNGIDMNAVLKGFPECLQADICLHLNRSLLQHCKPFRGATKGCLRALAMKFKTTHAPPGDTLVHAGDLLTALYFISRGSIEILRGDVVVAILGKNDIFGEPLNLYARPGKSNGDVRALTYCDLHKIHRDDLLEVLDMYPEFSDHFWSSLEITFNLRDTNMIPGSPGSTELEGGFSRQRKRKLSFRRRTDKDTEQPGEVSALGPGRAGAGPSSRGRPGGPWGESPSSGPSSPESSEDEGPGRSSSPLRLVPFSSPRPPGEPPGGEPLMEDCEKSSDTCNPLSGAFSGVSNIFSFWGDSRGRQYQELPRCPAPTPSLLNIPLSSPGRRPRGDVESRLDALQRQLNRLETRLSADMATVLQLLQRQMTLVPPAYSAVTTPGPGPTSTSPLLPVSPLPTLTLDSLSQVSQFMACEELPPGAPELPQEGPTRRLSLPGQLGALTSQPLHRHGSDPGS
Method in brief: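 Measured: Tl+ flux via fluorescence (480/540 nm) in hERG-expressing U2OS cells after 1 h dye loading at room temperature.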

[3] = target: Cytochrome P450 3A4 (Homo sapiens) (UniProt P08684); test: Cytochrome P450 Family 3 Subfamily A Member 4 (CYP3A4) small molecule antagonists: luciferase reporter qHTS assay (AID 1671201); further: series mostly up to about 120 µM
Chain of Cytochrome P450 3A4 (Homo sapiens) (P08684 whole entry, looked up): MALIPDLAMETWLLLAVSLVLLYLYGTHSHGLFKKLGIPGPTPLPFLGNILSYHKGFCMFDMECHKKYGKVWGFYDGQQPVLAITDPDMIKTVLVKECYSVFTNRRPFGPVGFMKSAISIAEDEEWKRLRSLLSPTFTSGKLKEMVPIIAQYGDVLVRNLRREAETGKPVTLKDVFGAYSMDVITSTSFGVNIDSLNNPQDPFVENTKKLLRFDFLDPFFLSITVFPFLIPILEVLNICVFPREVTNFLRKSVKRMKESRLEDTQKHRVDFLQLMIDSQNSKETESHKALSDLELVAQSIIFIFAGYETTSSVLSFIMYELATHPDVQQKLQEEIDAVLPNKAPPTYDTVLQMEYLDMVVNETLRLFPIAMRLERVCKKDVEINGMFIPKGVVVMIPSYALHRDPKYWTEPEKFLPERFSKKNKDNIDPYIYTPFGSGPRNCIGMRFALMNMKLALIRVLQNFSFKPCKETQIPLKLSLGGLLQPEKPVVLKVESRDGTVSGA
Method in brief: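 Setup: enzyme-substrate mix, compound pin transfer, 10 min RT. Reaction: NADPH regeneration solution, 1 h RT. Readout: detection reagent stops turnover, luminescence measured after 20 min, expressed in relative luminescence units.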
Further: nearly all actives have a fitted effect of over 50% in size.

Row | SMILES | Potency [1] | outcome [2] | Potency [3]
1 | COC(=O)[C@H](Cc1ccccc1)NC(=O)[C@@H](N)CC(=O)O (H-Asp-Phe-OMe) | inactive | inactive | inactive
2 | Cc1ccccc1C(OCCN(C)C)c1ccccc1 (stereo unspecified) | inactive and 31.7 µM (active) | – | inactive
3 | O=C(O)CCCCC(=O)O | inactive | inactive | inactive
4 | NC(=O)c1cnccn1 | inactive | inactive | inactive
5 | OCCc1ccccc1 | inactive | inactive | inactive
6 | O=C(O)c1cccnc1 | – | inactive | –
7 | CNC[C@H](O)c1cccc(O)c1 | – | inactive | –
8 | CC(O)CN(CCN(CC(C)O)CC(C)O)CC(C)O (stereo unspecified) | inactive | inactive | inactive
9 | O=C(O)C(=O)O | inactive | inactive | inactive
10 | Cc1ccc(C)c(OCCCC(C)(C)C(=O)O)c1 | 71 µM (active) and inactive | inactive | inactive
11 | Cn1cc[nH]c1=S | – | inactive | –
12 | Cc1ccc(S(=O)(=O)NC(=O)NN2CCCCCC2)cc1 | – | inactive | –
13 | COc1c2occc2cc2ccc(=O)oc12 | – | inactive | –
14 | O=C1CN(/N=C/c2ccc([N+](=O)[O-])o2)C(=O)N1 | inactive | inactive | inactive
15 | Cn1c(=O)c2[nH]cnc2n(C)c1=O | inactive | – | inactive
16 | O=c1cc[nH]c(=S)[nH]1 | 71.5 µM (active) and 36.7 µM (active) and 24.5 µM (active) | inactive | inactive
17 | O=c1ccc2ccccc2o1 | 36.3 µM (active) and 31.7 µM (active) and inactive | inactive | inactive
18 | C1N2CN3CN1CN(C2)C3 | inactive and 15.5 µM (active) | inactive | inactive
19 | O=C(O)c1cc(N=Nc2ccc(S(=O)(=O)Nc3ccccn3)cc2)ccc1O | inactive | inactive | inactive
20 | Oc1ccc(/C=C/c2cc(O)cc(O)c2)cc1 | – | inactive | –
21 | c1ccc2[nH]ccc2c1 | 35 µM (active) and 35.6 µM (active) and 17.4 µM (active) | inactive | inactive
22 | NC(=O)NC1NC(=O)NC1=O (stereo unspecified) | – | inactive | –
23 | COc1ccc2[nH]cc(CCNC(C)=O)c2c1 | – | inactive | inactive
24 | CCCCC(CC)COC(=O)/C=C/c1ccc(OC)cc1 (stereo unspecified) | 19.9 µM (active) and 12.6 µM (active) and 13.8 µM (active) | inactive | inactive
25 | Cc1ccc(O)cc1 | – | inactive | –

— PubChem BioAssay (Tox21)
